Where a name gives a salt, the structure may show the parent alone. ± gives the standard deviation.
What was measured:
Jurkat [1] = experiment: mean cell size (FSC-A) relative to DMSO control (fraction of control); higher = larger cells; details: 48 h
Summary of the method: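 Jurkat cells seeded at 600 cells/µl were incubated 1 h, then exposed for 48h to the Enzo Screen-Well FDA Approved Drug Library v2.0 at 25µM in 0.9% (v/v) final DMSO. Drugs that cut counts below 20% of controls were diluted 10-fold and retested, down to 25nM. Cell count and mean cell size (forward scatter area) were read on an Accuri C6 flow cytometer, relative to solvent-only controls. Plates held 6-12 controls; values are means of 3 biological replicates.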

Jurkat [2] = experiment: cell count relative to DMSO control (fraction of control); higher = more cells (less growth inhibition); details: 48 h

CNS(=O)(=O)CCc1ccc2[nH]cc(C3CCN(C)CC3)c2c1 [Naratriptan·HCl] (concentration: 25 µM)
mean cell size (Jurkat [1]): 0.95 ± 0.019
cell count (Jurkat [2]): 0.951 ± 0.065

CO[C@H]1C[C@@H]2CC[C@@H](C)[C@@](O)(O2)C(=O)C(=O)N2CCCC[C@H]2C(=O)O[C@H]([C@H](C)C[C@@H]2CC[C@@H](OCCO)[C@H](OC)C2)CC(=O)[C@H](C)/C=C(\C)[C@@H](O)[C@@H](OC)C(=O)[C@H](C)C[C@H](C)/C=C/C=C/C=C/1C [Everolimus] (concentration: 2.5 µM)
mean cell size (Jurkat [1]): 0.761 ± 0.015
cell count (Jurkat [2]): 0.552 ± 0.072

CCCc1nc(C(C)(C)O)c(C(=O)O)n1Cc1ccc(-c2ccccc2-c2nnn[nH]2)cc1 [Olmesartan] (concentration: 25 µM)
mean cell size (Jurkat [1]): 0.97 ± 0.034
cell count (Jurkat [2]): 1.16 ± 0.1

Nc1ccn(C[C@@H](CO)OCP(=O)(O)O)c(=O)n1 [Cidofovir] (concentration: 25 µM)
mean cell size (Jurkat [1]): 1.13 ± 0.057
cell count (Jurkat [2]): 0.593 ± 0.094

CCCCc1oc2ccccc2c1C(=O)c1cc(I)c(OCCN(CC)CC)c(I)c1 [Amiodarone·HCl] (concentration: 2.5 µM)
mean cell size (Jurkat [1]): 1.05 ± 0.018
cell count (Jurkat [2]): 0.616 ± 0.12

CC(C)(O/N=C(\C(=O)N[C@@H]1C(=O)N2C(C(=O)[O-])=C(C[n+]3ccccc3)CS[C@H]12)c1csc(N)n1)C(=O)O [Ceftazidime] (concentration: 25 µM)
mean cell size (Jurkat [1]): 0.958 ± 0.011
cell count (Jurkat [2]): 0.884 ± 0.095

Cc1ccc(Cl)c(Nc2ccccc2C(=O)O)c1Cl [Meclofenamate·Na] (concentration: 25 µM)
mean cell size (Jurkat [1]): 0.903 ± 0.031
cell count (Jurkat [2]): 0.293 ± 0.032

NCCC(O)(P(=O)(O)O)P(=O)(O)O [Pamidronate Disodium  Pentahydrate (Pamidronic Acid)] (concentration: 25 µM)
mean cell size (Jurkat [1]): 0.967 ± 0.034
cell count (Jurkat [2]): 0.822 ± 0.023

— the supplement of paper PMC4709259
